Screens (PubChem BioAssay)
In the library only some 3.3% were active in any assay of this set; here they are far more common.
esBAF inh – Bmi1 luciferase reporter increase in mESCs, primary screen, esBAF inhibitor project, mouse ES cells, Bmi1 luciferase knock-in, single point; 24 h; 100% = twice the neutral-well signal; reporter increase, % at 12.5 µM; 350,000 tested, 2% active; AID 602393, 2012; in the data active means activation above about 40%; inconclusive means no clear call, values can overlap the other calls;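 further: 0% = median of the plate's neutral control wells and 100% = double that signal; a rise in the Bmi1 reporter signal indicates esBAF inhibition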
Wnt act – Wnt/beta-catenin pathway activators, primary screen, cell-based, plate reader, single point. Wnt/beta-catenin reporter cell assay, activator. activation, % at 9.35 µM. 300,000 tested, 1.2% active. AID 743398, 2014; in the data active means activation above about 30%, passing the limit was not always enough; inconclusive means no clear call, values can overlap the other calls;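 further: 0% = neutral control wells and 100% = positive control wells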
MITF act – activators of MITF-driven TRPM1 promoter reporter, primary screen, cell-based, SK-MEL-5, luciferase, single point. SK-MEL-5 TRPM1-promoter luciferase, 24 h; % of positive control, neutral wells = 0. activation, % at 12.5 µM. 300,000 tested, 0.75% active;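 active means mean activation of at least 80% with every replicate also reaching 80%; inconclusive means mean reaches 80% but some replicate falls short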;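 further: 0% = neutral control wells and 100% = parthenolide positive control wells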
C2C12 statin – suppressors of statin myotoxicity in C2C12 myotubes, primary screen, cell-based, single point, plate reader. C2C12 myotubes + simvastatin, ATP luminescence, 48 h; scaled: DMSO 0, geranylgeraniol control 100. rescue of ATP level, % at 7.49 µM. 330,000 tested, 0.78% active;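 active means mean ATP rescue above about 67%, or every replicate alone reaching that limit, limit read from the data, passing the limit was not always enough; inconclusive means no clear call, values can overlap the other calls; inactive means mean under the limit and some replicate under it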;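 further: myotubes were challenged with 10 µM simvastatin during compound exposure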
FXN GAA850 act – FXN promoter activators, primary screen, cell-based, luciferase luminescence, HEK293 lucGAA850; 360,000 tested, 0.56% active; HEK293 lucGAA850 FXN promoter luciferase reporter, 24 h; percent of 10 µM SAHA response; activation, % at 6 µM;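 active means activation above the average of all compounds screened plus 3 SD, cutoff fixed separately per campaign, cut at about 7.5% in these data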;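 further: 0% = DMSO wells and 100% = 10 µM SAHA wells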
Starred values were filed as active, the others as inactive; ? = inconclusive; · = not tested or not shown.

SMILES	esBAF inh	Wnt act	MITF act	C2C12 statin	FXN GAA850 act
COc1cccc(-c2ccc3c(c2)[C@@H]2[C@@H](CCN2C(=O)c2ccc4c(c2)OCO4)[C@H](CO)N3C)c1	2	·	·	25	·
COc1cccc(/C=N/Nc2ncccc2[N+](=O)[O-])c1OC	·	9	·	·	-8
Cc1c(C(=O)Nc2nnc(C3CC3)s2)oc2c(Cl)cccc12	·	2	-18	·	3
COc1ccc(NC(=O)CN(C)S(=O)(=O)c2ccc(Br)s2)cc1	6	-1	-5	58	-1
CC(=O)C(C)Oc1ccc2c3c(c(=O)oc2c1C)CCCC3 (stereo not given)	58*	-9	-10	-7	7
Cc1ccc(S(=O)(=O)N2C[C@H](O)COC[C@@H]3O[C@H](CC(=O)NCC4CCCCC4)CC[C@H]32)cc1	-2	·	·	-8	·
COC(=O)C1=C(C)N=C2SC(C)C(=O)N2C1c1cccs1 (stereo not given)	-10	·	·	121*	-1
CCCC(=O)Nc1nnc(-c2ccco2)s1	22	3	63	·	4
CCOC(=O)c1cnc2c(-c3ccc(Cl)cc3)c(C)nn2c1N	4	·	19	87*	-2
CC(C)NC(=O)Nc1ccc2c(c1)CC(=O)N([C@H](C)CO)C[C@H](C)[C@H](CN(C)S(=O)(=O)c1ccccc1)O2	-4	·	·	-14	·
O=C(N[C@H]1CC[C@H](CCn2cc(Cc3ccccc3)nn2)O[C@H]1CO)c1ccccn1	3	·	·	7	·
C[C@@H]1CCCCO[C@@H](CN(C)S(C)(=O)=O)[C@H](C)CN([C@@H](C)CO)C(=O)c2cc(NS(=O)(=O)c3cn(C)cn3)ccc2O1	1	·	·	·	·
Cc1cc(NC(=S)Nc2ccc(C)c(Cl)c2)n[nH]1	·	?	91*	·	6
CN(C)CC(=O)Nc1ccc2c(c1)[C@@H]1C[C@@H](CC(=O)N3CCOCC3)O[C@H](CO)[C@@H]1O2	-1	·	·	-2	·
C[C@H]1CN([C@@H](C)CO)C(=O)c2cccc(NC(=O)C3CCCCC3)c2O[C@@H]1CN(C)S(=O)(=O)c1ccc(Cl)cc1	-1	·	·	119*	·
CCOc1ccccc1NC(=O)CN1C(=O)C(C)SC(C)C1=O (stereo not given)	·	39*	-10	·	0
COc1ccc(NC(=O)c2cc3ccccc3o2)cc1	58*	4	55	-6	7
COc1cc2c(cc1NCc1ccccn1)oc1ccccc12	45*	24	24	-33	4
Cc1ccc(-c2nc3ccccc3[nH]2)cc1NC(=S)NC(=O)c1ccccc1Br	58*	0	14	-31	-1
O=C(CN1CCCCC1)Nc1nc(-c2ccc(Cl)cc2)cs1	29	10	25	-15	2
O=C(C[C@H]1CC[C@H]2[C@@H](COC[C@@H](O)CN2C(=O)c2cccnc2)O1)NCc1ccccc1	1	·	·	-6	·
N#Cc1nc(-c2ccc(Cl)cc2)oc1NCCc1ccccn1	24	36*	27	16	5
Cc1cc(C)cc(NC(=O)c2ccc3c(c2)CCN3S(C)(=O)=O)c1	12	3	22	-4	4
COc1ccc(Oc2ccc(C(F)(F)F)cc2N)cc1	43*	8	52	-2	2
COc1cc(-c2nnc(COc3ccc(Cl)cc3C)o2)cc(OC)c1OC	-4	-5	2	-11	0
SMILES	esBAF inh	Wnt act	MITF act	C2C12 statin	FXN GAA850 act
Cc1ccc(-c2ccc3c(c2)O[C@@H](CN(C)C)[C@H](C)CN([C@@H](C)CO)S3(=O)=O)cc1	-1	·	·	-25	·
COCC(=O)Nc1ccc2c(c1)C(=O)N(C)[C@@H]1CC[C@H](CC(=O)NCc3ccc(OC)cc3)O[C@H]1CO2	4	·	·	14	·
O=C(/C=C/c1ccccc1Cl)Nc1cccc(O)c1	·	54*	54	·	5
CC(=O)N[C@H]1CC[C@H](CC(=O)NCc2ccc(Cl)cc2)O[C@@H]1CO	4	·	·	3	·
COc1ccc(S(=O)(=O)Nc2ccc3c(c2)CC(=O)N([C@H](C)CO)C[C@H](C)[C@@H](CN(C)C(=O)NC2CCCCC2)O3)cc1	-6	·	·	12	·
Cc1ccc(S(=O)(=O)N2CCN(C(=O)COC(=O)c3cc(C)oc3C)CC2)cc1	-5	·	8	98*	0
